# Sampled rows, rich in hits. Any-hit rate of the full collection: about 19%.
# IL1B secr inh – inhibitors of inflammasome signaling (IL-1 beta secretion) | actives 4.7% (n = 360,000) | activity change, % at 57.5 µM | THP-1 LPS/ATP IL-1B secretion, AlphaLISA, 16 h; active compounds read low; in the data active means activity change below about -50%; inconclusive means mostly about -30% to -49%
#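 Secreted IL-1B measured by AlphaLISA bead assay after 16 h compound exposure of THP-1 cells; compounds (final up to 57.5 uM) added 1 h before LPS (250 ng/mL) and ATP (1.25 mM) stimulation; lower signal means less secretion.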
# DT40 TDP1 CPT – growth inhibition of DT40 Tdp1-/-;hTDP1 cells with camptothecin (screen for TDP1 inhibitors). chicken DT40 Tdp1-/-;hTDP1 cells + 20 nM CPT, ATP luminescence, 48 h. Potency, µM (series often up to 46.2 µM), inactives show at the top dose activity change, negative = growth inhibition, hits mostly inhibitors. actives 12% (n = 420,000); further: potency means the concentration at half of the fitted maximal effect; nearly all actives have a fitted effect of over 55% in size
#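 Chicken DT40 Tdp1-/- cells complemented with human TDP1, 400 cells/well, exposed to compounds plus 20 nM camptothecin for at least 48 h at 37 C; viability read as ATP content by CellTiter-Glo luminescence.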
# TDP1 cell noCPT – qHTS for Inhibitors of human tyrosyl-DNA phosphodiesterase 1 (TDP1): qHTS in cells in absence of CPT; DT40 Tdp1-/- hTDP1 cells, no CPT, ATP luminescence, 48 h; Potency, µM (doses to about 46.2 µM), for inactives: at the highest dose activity change, negative = growth inhibition, hits mostly inhibitors; actives 15% (n = 420,000); AID 686978, 2013; further: potency means the concentration at half of the fitted maximal effect; nearly all actives have a fitted effect of over 55% in size
#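 Growth of hTDP1-complemented DT40 Tdp1-knockout cells is measured by ATP luminescence after at least 48 hr compound exposure at 37 °C, with DMSO substituting for the 20 nM CPT used in the parallel screen.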
# HT1080 IDH1KD tx – HT-1080 IDH1 knockdown cell toxicity (counter line). HT-1080 IDH1 knockdown viability, ATP luminescence, 48 h. Potency, µM (doses to about 46.1 µM), inactives show at the top dose activity, negative = toxicity, actives largely listed as cytotoxic. actives 2% (n = 360,000). AID 686971;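 further: potency means the concentration at half of the fitted maximal effect; 0% = DMSO wells and -100% = cell-free medium wells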
#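 Cytotoxicity counter-line: IDH1KD HT-1080, 48 h, CellTiter-Glo. Curves classed by r2, magnitude and activity.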
# HT1080NT lethal – kills 2HG-producing HT-1080-NT fibrosarcoma cells. AID 686970. actives 1.6% (n = 360,000). Potency, µM (doses to about 46.1 µM), for the others: at the top dose activity, negative = less viability, usual class: cytotoxic. HT-1080-NT fibrosarcoma viability, CellTiter-Glo ATP luminescence, 48 h;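 further: NT is the 2HG producing partner of a matched IDH1 knockdown line; potency means the concentration at half of the fitted maximal effect; 0% = DMSO-treated cells and -100% = media-only wells without cells; nearly all actives have a fitted effect of over 55% in size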
#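 Luminescent CellTiter-Glo readout after 48 hours of compound exposure at 37 degrees C defined viability of HT-1080-NT cells. Activity was normalized to DMSO wells and cell-free media wells; concentration-response curves were fitted and assigned curve classes.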
# Active calls of the source: *; ? = inconclusive; nt = no result given; [ ] = remark or other dose. Unless noted, the call rests on the fitted dose curve; in most records, active means well fitted curve in the direction sought with a large enough effect; inconclusive means small, poorly fitted or top-dose-only effect, or another doubt; inactive means no such curve, though single readings can be large; an effect the other way counts as inactive or inconclusive. Unless noted, on the % scale 0 is the no-effect control and ±100 the full control effect.
SMILES,IL1B secr inh,DT40 TDP1 CPT,TDP1 cell noCPT,HT1080 IDH1KD tx,HT1080NT lethal
Cc1cccc(C)c1NC(=S)NCCc1ccc(O)c(O)c1,11.6,16.4µM*,13µM*,-9.4%,-4.9%
CCCc1cc(NCCOCCO)n2c(nc3ccccc32)c1C#N,4.9,?,11.6µM*,-7.1%,-7.9%
CC(C)c1ccc(N2C(=O)N(Cc3ccccc3Cl)c3ccccc3S2(=O)=O)cc1,nt,?,18.4µM*,nt,nt
Cc1n[nH]c(=S)n(/N=C/c2cccs2)c1=O,-6.1,?,6.51µM*,0.8%,-8.8%
CCOc1cc(NC(=O)CCl)c(OCC)cc1NC(=O)CCl,-81.4*,2.91µM*,1.16µM*,?,?
CCOc1ccccc1CNC(=O)c1ccc2c(c1)N(CC)CCS2,-22.8,14.6µM*,9.2µM*,-2.2%,-2.8%
CN1CCN(C(CNC(=O)C(=O)Nc2ccc(F)cc2)c2cccnc2)CC1 (stereo unspecified),nt,-21.5%,-2.8%,nt,nt
COc1cccc(NC(=O)Cn2cc(C(=O)c3ccc(F)cc3)c(=O)c3cc(OC)ccc32)c1,nt,-2.1%,-15.9%,nt,nt
Cc1ccc(C(=O)COC(=O)c2cc(-c3cccs3)nc3ccccc23)cc1,nt,?,18.4µM*,nt,nt
COc1ccc(C(c2nnnn2-c2ccc(OC)cc2)N2CCN(C/C=C/c3ccccc3)CC2)cc1 (stereo unspecified),-52.9*,?,?,?,?
Cc1ccc(OCc2nnc(SCc3cc(=O)[nH]c4ccccc34)n2-c2ccccc2)cc1,?,?,23.1µM*,?,16.4µM*
C[C@@H]1CN([C@H](C)CO)C(=O)c2cc(Br)cnc2O[C@H]1CN(C)Cc1cccnc1,-4.7,-12.0%,-13.1%,6.5%,-1.2%
O=C1C(NS(=O)(=O)c2cccs2)=C(N2CCN(Cc3ccccc3)CC2)C(=O)c2ccccc21,4.6,?,16.4µM*,-11.1%,-1.5%
COc1ccc(CC(=O)Nc2nc(C)cs2)cc1,5.3,7.4%,12.4%,6.7%,17.8%
Cc1ccc(Cn2c(CNS(=O)(=O)c3c(C)cc(C)cc3C)nc3cccnc32)cc1,nt,16.4µM*,?,nt,nt
CC1=C(C(=O)OCc2ccccc2)C(c2ccc(Cl)cc2)NC(=O)N1CCCC(=O)O (stereo unspecified),26.9,-33.0%,?,-10.4%,0.6%
CC(NN)c1ccccc1 (stereo unspecified),nt,-7.4%,-11.3%,nt,nt
C[C@H]1COc2cccc(N(C)CCO)c2S(=O)(=O)N1,14.9,2.0%,-16.0%,8.1%,16.9%
CN(C(=O)c1ccc2c(=O)n3c(nc2c1)CCCCC3)c1cccc(Cl)c1,-6.9,23.1µM*,23.1µM*,-11.0%,-6.8%
O=C(COc1ccc(Br)cc1CNC1CCCC1)Nc1ccccc1,-62.6*,?,18.4µM*,?,?
Clc1ccc(OCCN2CCN(c3ncnc4sccc34)CC2)cc1,-8.1,0.581µM*,0.581µM*,23.1µM*,4.1%
Cc1nc(N2CCN(C(=O)c3ccco3)CC2)c2c3c(sc2n1)CCC3,?,16.4µM*,11.6µM*,-29.2%,-28.8%
O=C(N/N=C1\CCCc2c1[nH]c1ccc(Cl)cc21)c1ccncc1,?,11.6µM*,10.3µM*,?,?
CC(Oc1cccc(Cl)c1)C(=O)NCc1ccc(S(N)(=O)=O)cc1 (stereo unspecified),12.7,?,25.9µM*,-1.0%,9.7%
CCOC(=O)N1CCN(C(=O)CSc2nc(=O)n3ccccc3n2)CC1,-3.3,-12.8%,-22.1%,-3.2%,-0.4%
SMILES,IL1B secr inh,DT40 TDP1 CPT,TDP1 cell noCPT,HT1080 IDH1KD tx,HT1080NT lethal
O=C(CCc1ccccc1)Nc1ccccc1[N+](=O)[O-],3.7,-2.0%,1.5%,19.6%,22.8%
CC1=CC(C)C(C(=O)O)C(C(=O)O)C1 (stereo unspecified),4.6,-5.0%,3.0%,1.0%,-3.2%
COc1ccc(-c2csc(N(CCCN(C)C)C(=O)c3ccc(Br)cc3)n2)cc1,-76.2*,20.6µM*,20.6µM*,20.6µM*,20.6µM*
O=C(CC1C(=O)N(c2ccccc2)C(=O)N1CCc1cccs1)Nc1ccc(Cl)cc1 (stereo unspecified),nt,20.6µM*,?,nt,nt
COCCNC(=O)CSc1nc(-c2ccc(C)cc2)nc2c1c(=O)n(C)c(=O)n2C,nt,-14.8%,-2.4%,nt,nt
CC(C)C[C@@H](COCc1cccc(C(F)(F)F)c1)N1CCN(C(=O)c2ccc(C(F)(F)F)cc2)CCC1=O,-73.2*,?,?,?,?
Cc1ccc(NS(=O)(=O)c2cc(NC(=O)C(C)Oc3ccccc3)ccc2C)c(C)c1 (stereo unspecified),-1.9,?,23.1µM*,?,-29.5%
COc1ccc(C(=O)N/N=c2\oc3ccccc3cc2C(=O)NCc2ccccc2)cc1,-4.8,16.4µM*,14.6µM*,13.2%,6.2%
Cc1ccc2oc(-c3ccc(NC(=O)CC(C)C)cc3)nc2c1,-6.4,-14.8%,-21.8%,-5.3%,-5.6%
Cc1ccccc1NCC(=O)Nc1cc(S(=O)(=O)N2CCCCC2)ccc1C,-24.7,?,20.6µM*,0.3%,3.2%
COCCCn1c(SCc2nnc(-c3ccc(OC)c(OC)c3)o2)nnc1-c1ccncc1,-2.8,-3.2%,-18.4%,-9.0%,-3.1%
Cc1ccc(S(=O)(=O)N(C)CC(=O)N2CCN(Cc3ccccc3)CC2)cc1,0.0,-2.8%,-21.7%,3.0%,-0.8%
O=C(CCn1cncn1)NCC1Cc2cc(-c3ccsc3)cc(Cl)c2O1 (stereo unspecified),nt,-13.9%,-13.3%,nt,nt
CC1CCCC(NC(=O)CCS(=O)(=O)c2ccc3c(c2)NC(=O)CS3)C1C (stereo unspecified),0.0,?,?,-5.9%,-13.3%
CC(C)C1C(=O)N(Cc2cn(CCC3OCCCO3)nn2)CCS(=O)(=O)N1Cc1ccc(-c2cccc(N(C)C)c2)cc1 (stereo unspecified),6.7,4.5%,-3.1%,0.7%,0.9%
CCO[C@H]1OC(C(=O)Nc2ccccc2)=C[C@@H](c2ccc(C(F)(F)F)cc2)[C@@H]1CCCO,-55.2*,14.6µM*,14.6µM*,?,?
Cc1cccc(-n2c(SCc3cc(=O)n4ccsc4n3)nc3ccccc32)c1,-2.1,13µM*,16.4µM*,-14.3%,-22.5%
CCC(=O)Nc1nnc2n1CCS2,nt,-7.5%,-2.7%,nt,nt
COc1ccc(-n2cc(C(=O)NCc3ccccc3Cl)c3ccccc3c2=O)cc1,nt,-15.4%,0.6%,nt,nt
Cc1ccc(-c2nc(S(=O)(=O)c3ccc(F)cc3)c(SCC(=O)NCC3CCCO3)o2)cc1 (stereo unspecified),28.7,?,?,2.5%,4.2%
Cc1ccc(CNC(=O)CN2C(=O)CSc3c2c(C)nn3-c2ccccc2)cc1,nt,-3.7%,-0.2%,nt,nt
O=C(OCC(=O)N1CCCC1=O)C1CCN(S(=O)(=O)c2ccc(Cl)c(C(F)(F)F)c2)CC1,13.3,-3.1%,-19.0%,9.6%,7.4%

# Bioassay records: PubChem BioAssay, National Center for Advancing Translational Sciences (NCATS)
